# Data: PubChem BioAssay
# Activity calls are given as the source filed them. Unless noted, the rule behind the calls is not given here.
# Legend:
# [1] = resazurin metabolic signal in HepG2 cells – cell-based, resazurin fluorescence, 24 h, PK04 Diversity Set, profiling panel (AID 1172); conditions: HepG2 viability, higher = more signal
# [2] = budding yeast growth changes without added modifier – OD600, strain BY4716, 24 h, basal condition, primary screen (AID 1173); conditions: S. cerevisiae BY4716 growth, OD600, 24 h; higher = more signal, called active from +8 up or from −8 down
# [3] = viability profiling in MM1S myeloma cells – cell-based, resazurin fluorescence, basal, 24 h, PK04 Diversity Set, profiling panel (AID 1174); conditions: higher = more signal, called active from +8 up or from −8 down;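 note: MM1S multiple myeloma cell line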
# [4] = target: Dihydroorotate dehydrogenase (quinone), mitochondrial (Plasmodium falciparum (isolate 3D7)) (UniProt Q08210); assay: inhibition of P. falciparum DHODH – biochemical, C-terminal His tag, absorbance 600 nm, primary screen (AID 1175); conditions: PfDHODH enzyme, DCIP absorbance 600 nm; higher = more signal, called active from +8 up or from −8 down;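 note: recombinant parasite enzyme with a five histidine tag at its C terminus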
# [5] = inhibition of PAO1 biofilm formation – strain PAO1, LB-PBS medium, absorbance 600 nm, primary screen (AID 1176); conditions: P. aeruginosa PAO1 growth/biofilm, A600, 12 h; higher = more signal
# [6] = growth modulation of vineyard yeast isolate – strain RM11-1a, OD600, basal, 24 h, primary screen (AID 1177);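 note: cultures grown under basal conditions with no added stressor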; conditions: S. cerevisiae RM11-1a growth, OD600, 24 h; higher = more signal, called active from +8 up or from −8 down
# [7] = growth of efflux-deficient E. coli DRC39 – strain DRC39, OD650, 24 h, E. coli filamentation inducers, primary screen (AID 1178);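 note: growth measured as culture turbidity by optical density at 650 nm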; conditions: E. coli DRC39 acrAB, higher = more signal, called active from +8 up or from −8 down
# [8] = growth of efflux-deficient E. coli DRC39 – strain DRC39, OD650, 48 h, E. coli filamentation inducers, primary screen (AID 1179);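 note: screen aims at cell division blockers that make cells filament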; conditions: E. coli DRC39 delta-acrAB growth, higher = more signal, called active from +8 up or from −8 down
# [9] = viability profiling in RPMI8226 myeloma cells – cell-based, resazurin fluorescence, basal, 24 h, PK04 Diversity Set, profiling panel (AID 1180); conditions: higher = more signal;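 note: RPMI8826 multiple myeloma cell line at 5000 cells per well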
# [10] = target: E3 ubiquitin-protein ligase XIAP (Homo sapiens) (UniProt P98170); assay: small molecules binding XIAP protein – biophysical, small-molecule microarray, fluorescence 635 nm, primary screen (AID 1181); conditions: higher = more signal;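 note: score merges 667 nm emission and signal to noise over triplicate slides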
# [11] = tested on: XIP peptide (Xip251-270) binding; assay: XIP fragment 251-270 binding compounds – biochemical, small-molecule microarray, fluorescence 635/667 nm, 0.1 µg/mL protein, primary screen (AID 1182); conditions: fluorescent protein binding, 635 nm, higher = more signal, called active from +8 up or from −8 down
# [12] = tested on: XIP peptide (Xip251-270); assay: compounds binding XIP fragment 251-270 – biochemical, small-molecule microarray, fluorescence 635/667 nm, 0.5 µg/mL protein, primary screen (AID 1183); conditions: fluorescence 635 nm, higher = more signal
# [13] = blood-stage malaria parasite viability loss – strain 3D7, DAPI fluorescence, 100 nL, primary screen (AID 1184);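 note: parasites grown inside human red blood cells in medium with human serum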; conditions: P. falciparum 3D7 growth, 3 d, higher = more signal
# [14] = target: Homeobox protein Hox-A13 (Mus musculus) (UniProt Q62424); assay: disruptors of Hoxa13 oligonucleotide interaction – biochemical, fluorescence polarization, labeled oligonucleotide, primary screen (AID 1185); conditions: Hoxa13:DNA binding, 15 min, higher = more signal, called active from +8 up or from −8 down
# [15] = blockers of DNA damage checkpoint Chk1 activation – imaging, HeLa, hydroxyurea, phospho-Chk1 antibody, percent positive cells, primary screen (AID 1186); conditions: hydroxyurea-induced phospho-Chk1 immunofluorescence imaging, higher = more signal
# [16] = blockers of DNA damage checkpoint Chk1 activation – imaging, HeLa, hydroxyurea, phospho-Chk1 nuclear intensity, primary screen (AID 1187); conditions: hydroxyurea-induced phospho-Chk1 immunofluorescence imaging, higher = more signal
# Sequence of Dihydroorotate dehydrogenase (quinone), mitochondrial (Plasmodium falciparum (isolate 3D7)) (Q08210 whole entry, looked up): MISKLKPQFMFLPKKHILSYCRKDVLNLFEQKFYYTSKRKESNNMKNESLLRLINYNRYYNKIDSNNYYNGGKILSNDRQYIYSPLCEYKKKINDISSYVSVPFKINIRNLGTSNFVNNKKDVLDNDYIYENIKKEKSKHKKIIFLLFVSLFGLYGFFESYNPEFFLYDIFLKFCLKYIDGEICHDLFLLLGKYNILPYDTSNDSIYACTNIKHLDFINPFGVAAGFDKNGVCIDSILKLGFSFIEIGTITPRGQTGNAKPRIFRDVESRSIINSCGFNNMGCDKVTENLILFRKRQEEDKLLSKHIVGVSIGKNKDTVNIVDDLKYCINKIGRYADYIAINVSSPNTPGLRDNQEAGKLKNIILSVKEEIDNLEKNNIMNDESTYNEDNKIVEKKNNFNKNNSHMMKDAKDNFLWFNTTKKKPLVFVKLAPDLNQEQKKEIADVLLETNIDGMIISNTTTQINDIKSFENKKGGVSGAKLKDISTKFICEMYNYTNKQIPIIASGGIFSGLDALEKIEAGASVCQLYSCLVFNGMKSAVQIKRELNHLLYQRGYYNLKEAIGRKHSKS
# Sequence of Homeobox protein Hox-A13 (Mus musculus) (Q62424 whole entry, looked up): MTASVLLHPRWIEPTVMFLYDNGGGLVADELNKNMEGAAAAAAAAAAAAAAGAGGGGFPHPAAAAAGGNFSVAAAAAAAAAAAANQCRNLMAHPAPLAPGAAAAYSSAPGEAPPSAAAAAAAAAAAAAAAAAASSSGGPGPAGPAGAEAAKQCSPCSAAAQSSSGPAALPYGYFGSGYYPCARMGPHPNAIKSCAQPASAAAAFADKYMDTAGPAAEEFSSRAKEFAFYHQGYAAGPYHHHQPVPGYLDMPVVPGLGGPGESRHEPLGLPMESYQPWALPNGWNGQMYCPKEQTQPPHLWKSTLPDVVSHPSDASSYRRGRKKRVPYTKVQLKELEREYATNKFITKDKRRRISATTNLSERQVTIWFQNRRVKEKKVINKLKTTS
# Sequence of E3 ubiquitin-protein ligase XIAP (Homo sapiens) (P98170 whole entry, looked up, the tested form may be a part): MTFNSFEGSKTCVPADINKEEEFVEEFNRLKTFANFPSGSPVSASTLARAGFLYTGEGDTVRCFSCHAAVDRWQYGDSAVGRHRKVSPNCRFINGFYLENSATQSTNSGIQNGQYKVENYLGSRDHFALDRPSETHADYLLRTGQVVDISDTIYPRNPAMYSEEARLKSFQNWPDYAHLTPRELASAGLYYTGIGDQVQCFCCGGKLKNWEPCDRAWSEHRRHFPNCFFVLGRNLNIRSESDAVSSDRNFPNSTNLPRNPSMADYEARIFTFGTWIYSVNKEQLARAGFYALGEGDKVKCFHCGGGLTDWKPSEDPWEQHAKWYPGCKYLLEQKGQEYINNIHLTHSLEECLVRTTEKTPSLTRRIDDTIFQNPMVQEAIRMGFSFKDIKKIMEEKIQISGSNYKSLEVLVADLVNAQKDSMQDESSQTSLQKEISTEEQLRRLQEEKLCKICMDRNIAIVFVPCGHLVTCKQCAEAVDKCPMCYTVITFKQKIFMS
Compound,z-score [1],z-score [2],z-score [3],composite z-score [4],z-score [5],z-score [6],z-score [7],z-score [8],z-score [9],composite z-score [10],composite z-score [11],composite z-score [12],z-score [13],z-score [14],z-score [15],z-score [16]
C[N+](C)(C)CCCC[C@@H]1NC(=O)[C@@H]2C[C@H](C(=O)NCCCCCCNC(=O)CS)[C@H](c3cccc(OCCO)c3)N2C1=O,0.0265,0.159 (inactive),-0.0664 (inactive),0.092 (inactive),-0.117 (inactive),-0.18 (inactive),0.253 (inactive),0.832 (inactive),0.24,0.131,0.339 (inactive),0.623,-0.198,-3.62 (inactive),-0.38 (inactive),-0.386 (inactive)
CC(C)(C)OC(=O)CC[C@@]1(C(=O)N2CCOCC2)N=C(c2ccc(OCCCO)cc2)O[C@@H]1c1ccccc1N=[N+]=[N-],0.725,0.297 (inactive),-0.894 (inactive),0.668 (inactive),-0.596 (inactive),1.1 (inactive),0.611 (inactive),1.52 (inactive),0.066,0.205,0.14 (inactive),0.84,-1.97,-4.17 (inactive),-0.496 (inactive),-0.439 (inactive)
O=C(NCC(O)CO)[C@]1(CCS(=O)(=O)c2ccccc2)N=C(c2ccc(OCCCO)cc2)O[C@@H]1c1ccccc1 (stereo not given in full),-0.015,0.53 (inactive),-0.57 (inactive),-0.162 (inactive),0.193 (inactive),-0.702 (inactive),-0.0686 (inactive),-0.276 (inactive),0.0882,-0.0203,1.51 (inactive),-0.0557,-0.434,-7.16 (inactive),0.429 (inactive),-0.0974 (inactive)
CCCNC(=O)[C@@]1(C)c2ccccc2C(=O)N(Cc2cc(F)cc(C(F)(F)F)c2)[C@H]1c1ccc(CO)cc1,1.08,-0.769 (inactive),1.16 (inactive),0.134 (inactive),-0.164 (inactive),0.196 (inactive),0.249 (inactive),0.113 (inactive),1.63,-0.181,1.33 (inactive),0.718,-0.8,-3.51 (inactive),0.309 (inactive),0.226 (inactive)
C=CCCN(CC#C[C@H]1Oc2ccccc2S(=O)(=O)N2CCC[C@@H]12)S(=O)(=O)c1ccc(C)cc1,-0.28,-0.0024 (inactive),-1.33 (inactive),0.711 (inactive),0.425 (inactive),1.62 (inactive),0.0069 (inactive),-0.285 (inactive),-1.55,0.0027,-0.183 (inactive),-0.0455,-1.53,-2.47 (inactive),0.508 (inactive),0.431 (inactive)
O=[N+]([O-])c1ccc(C[n+]2ccc(CCCO)cc2)o1,-1.32,-7.77 (inactive),-1.27 (inactive),0.403 (inactive),0.0214 (inactive),0.379 (inactive),-1.4 (inactive),-0.841 (inactive),-0.211,0.905,0.46 (inactive),0.968,-1.28,-2.88 (inactive),-0.0644 (inactive),0.492 (inactive)
NC(=O)NCC#Cc1ccc2c(c1)[C@]1(C(=O)N2)[C@H](c2ccccc2OCCO)N2[C@H](c3ccccc3)[C@H](c3ccccc3)OC(=O)[C@H]2[C@@H]1C(=O)N1CCCCCCC1,-0.0969,-0.0475 (inactive),0.755 (inactive),0.417 (inactive),1.92 (inactive),0.899 (inactive),-0.315 (inactive),-0.127 (inactive),0.966,0.202,0.909 (inactive),0.633,-2.04,3.45 (inactive),0.264 (inactive),0.69 (inactive)
CCOC(=O)C=Cc1cccc(OC)c1O,-0.537,-6.47 (inactive),-0.649 (inactive),-1.15 (inactive),-2.06 (inactive),-1.34 (inactive),-0.597 (inactive),-1.03 (inactive),-1.07,0.0036,0.0682 (inactive),0.36,-1.24,-0.697 (inactive),-1.68 (inactive),-1.49 (inactive)
COC(=O)[C@@]1(Cc2ccc(F)cc2)[C@H]2c3cc(C(=O)N(C)C)n(CCCNc4ccc(C(F)(F)F)cc4Cl)c3C[C@H]2CN1C(=O)c1ccccc1,-0.591,1.28 (inactive),-1.98 (inactive),-0.0269 (inactive),0.439 (inactive),0.482 (inactive),-0.0949 (inactive),0.29 (inactive),-3.88,0.143,0.915 (inactive),0.557,-1.39,-0.925 (inactive),0.456 (inactive),-0.225 (inactive)
CC(C)[Si]1(C(C)C)O[C@@H](c2ccccc2)c2cc(-c3ccc(-c4ccc(Cl)c(Cl)c4)o3)nc(CCc3ccccc3)c21,-0.662,-3.29 (inactive),-0.701 (inactive),-0.231 (inactive),0.726 (inactive),0.144 (inactive),0.231 (inactive),-0.0564 (inactive),-0.622,-0.27,-0.0577 (inactive),-1.03,0.952,-0.21 (inactive),0.0301 (inactive),-0.289 (inactive)
